# Reference: PubChem BioAssay (EPA / NIEHS)
# The source made the active and inactive calls. The calls were made as follows: active = hit-call score of the fitted dose curve at least 0.9, where 1 is the maximum; inactive = score below 0.9.
# Assay: ATG_TGFb_CIS: Attagene CIS-FACTORIAL HepG2 Assay for human Transforming Growth Factor (TGF) (AID 2282967)
# Settings: HepG2 Attagene CIS TGFb reporter, mRNA transcription; actives raise or lower the signal
# Procedure: ATG_CIS is a cell-based, multiplexed-readout assay that uses HepG2, a human liver cell line, with measurements taken at 24 hours after chemical dosing in a 24-well plate.ATG_TGFb_CIS is one of 52 assay component(s) measured or calculated from the ATG_CIS assay. It is designed to make measurements of mRNA induction, a form of inducible reporter, as detected with fluorescence intensity signals by Reverse transcription polymerase chain reaction (RT-PCR) and Capillary electrophoresis technology.Data from the assay component ATG_TGFb_CIS was analyzed into 1 assay endpoint. This assay endpoint, ATG_TGFb_CIS, was analyzed with bidirectional fitting relative to DMSO as the negative control and baseline of activity. Using a type of inducible reporter, measures of mRNA for gain or loss-of-signal activity can be used to understand the reporter gene at the transcription factor-level as they relate to the gene TGFB1. Furthermore, this assay endpoint can be referred to as a primary readout, because this assay has produced multiple assay endpoints where this one serves a reporter gene function. To generalize the intended target to other relatable targets, this assay endpoint is annotated to the growth factor intended target family, where the subfamily is transforming growth factor beta.
# Human liver HepG2 cells are transiently transfected with multiple reporter transcription units (MRTUs) in 6-well plates using FuGene 6 reagent (Roche; 3 ml FuGene/1 mg DNA). The MRTU constructs are regulated by a cis-regulating element (promoter). […] A major difference between the CIS and TRANS system is that in CIS activities of endogenous TFs are measured, whereas the TRANS assay evaluates changes in activities of exogenous, chimeric NR-Gal4 proteins. […] At the end of 24 hour incubation, total RNA was isolated using TriZol reagent (Invitrogen). The isolated RNA is then reverse-transcribed using oligo(dT) primer and Mo-MLV reverse transcriptase (Invitrogen) with DNAse I (Ambion) treatment for 30 min. The one-tenth of the produced cDNA was amplified by PCR using Taq DNA polymerase (Invitrogen) and two reporter sequence-specific primers. The PCR products were fluorescently labeled by primer extension with 6-arboxyfluorescein (6-FAM) 5'-labeled reporter sequence-specific primer (2 min at 95 C, 20 s at 68 C and 10 min at 72 C) and these products were digested with 5U of HpaI (New England Biolabs) for 2h at 37 C. The fragments were purified using Qiaquick PCR columns (Qiagen), analyzed on an ABI 3130xL genetic analyzer (Applied Biosystems) with peak positions identified by using a set of X-rhodamine (ROX)-labeled MapMarker1000 molecular weight standards (BioVentures). The raw capillary electrophoresis data was processed using Attagraph software (Attagene).
SMILES,outcome,AC50
O=C(Oc1ccccc1)c1ccccc1,inactive,–
Clc1ccccn1,inactive,–
CN(C)CCCN1c2ccccc2CCc2ccc(Cl)cc21,inactive,–
C=CN1CCCCCC1=O,inactive,–
CCCCCC[C@@H](O)C/C=C\CCCCCCCC(=O)O,–,115 µM (active)
CC(C)n1c(/C=C/[C@@H](O)C[C@@H](O)CC(=O)O)c(-c2ccc(F)cc2)c2ccccc21,inactive,–
CC(C)CC(=O)CC(C)C,inactive,–
CCCCCCC(O)CCCCCCCCCCC(=O)OC (stereo not given),–,100 µM (active)
CC/C=C/CCO,inactive,–
CC1=CCCC(C)(C)C12CCC(C)O2 (stereo not given),inactive,–
CO[Si](CCCNCCN)(OC)OC,inactive,–
Sc1nc2ccccc2s1,inactive,–
CC(C)(C)NC(=O)[C@@H]1CN(Cc2cccnc2)CCN1C[C@@H](O)C[C@@H](Cc1ccccc1)C(=O)N[C@H]1c2ccccc2C[C@H]1O,inactive,–
O=C(O)Cc1c[nH]c2ccccc12,inactive,–
Cc1ccnc(N)c1,inactive,–
CNC[C@H](O)[C@@H](O)[C@H](O)[C@H](O)CO,inactive,–
O=C(C(=O)c1ccccc1)c1ccccc1,inactive,–
[O-][n+]1ccc(Cl)cc1,inactive,–
CCCCCCOC(=O)CCCCCCCC(=O)OCCCCCC,inactive,–
COC(OC)C(C)c1ccccc1 (stereo not given),inactive,–

SMILES,outcome,AC50
CCCOCCC,inactive,–
C=C(C)C(=O)OCC1CCCO1 (stereo not given),inactive,–
CCCCn1cc[n+](C)c1,inactive,–
C=C(C)C(=O)OCCCCCC,inactive,–
Oc1cccc2ccccc12,inactive,–
CCCCCCCC#N,inactive,–
O=C(O)c1nc(Cl)c(Cl)c(Cl)c1Cl,inactive,–
OCCN(CCO)c1cccc(Cl)c1,inactive,–
CC/C=C\CC/C=C/C(OCC)OCC,inactive,–
CCO[Si](OCC)(OCC)c1ccccc1,inactive,–
O=C(O)c1ccccc1C(=O)O,inactive,–
CC(O)(P(=O)(O)O)P(=O)(O)O,inactive,–
Nc1nnc(-c2ccc([N+](=O)[O-])o2)o1,inactive,–
CNC(=C[N+](=O)[O-])NCCSCc1csc(CN(C)C)n1,inactive,–
O=C1NC(=O)C2CC=CCC12 (stereo not given),inactive,–
CCOC(=O)CC(=O)OCC,inactive,–
CCCCCCCCCCCCCCCCCC[N+](C)(C)C,–,6.12 µM (active)
Oc1ccc(Oc2ccccc2)cc1,inactive,–
c1ccc(CNc2ncnc3nc[nH]c23)cc1,inactive,–
CCCCCCC1CCCC(=O)O1 (stereo not given),inactive,–
